Reference: ChEMBL document CHEMBL3988442, “University of Dundee, Small-Polar-MMV Screening Library” (2021)
For part of these data: Entries with a potency or affinity are not part of this list.

Experiments:
Design in all cases: scale not given: direction of the effect not stated beside the values
[1] = molecular target: Protein translocase subunit SecA (Escherichia coli (strain K12)) (UniProt P10408); test: Assay to Identify E. coli SecA ATPase Inhibitors; type: functional; settings: 30 µM
[2] = molecular target: T1, Ubiquitin-activating enzyme e1, putative (Leishmania donovani (strain BPK282A1)) (UniProt E9BSI1); test: Leishmania donovani Ubiquitin Activating Enzyme (LdE1); type: functional; settings: 30 µM
T1 sequence (whole entry): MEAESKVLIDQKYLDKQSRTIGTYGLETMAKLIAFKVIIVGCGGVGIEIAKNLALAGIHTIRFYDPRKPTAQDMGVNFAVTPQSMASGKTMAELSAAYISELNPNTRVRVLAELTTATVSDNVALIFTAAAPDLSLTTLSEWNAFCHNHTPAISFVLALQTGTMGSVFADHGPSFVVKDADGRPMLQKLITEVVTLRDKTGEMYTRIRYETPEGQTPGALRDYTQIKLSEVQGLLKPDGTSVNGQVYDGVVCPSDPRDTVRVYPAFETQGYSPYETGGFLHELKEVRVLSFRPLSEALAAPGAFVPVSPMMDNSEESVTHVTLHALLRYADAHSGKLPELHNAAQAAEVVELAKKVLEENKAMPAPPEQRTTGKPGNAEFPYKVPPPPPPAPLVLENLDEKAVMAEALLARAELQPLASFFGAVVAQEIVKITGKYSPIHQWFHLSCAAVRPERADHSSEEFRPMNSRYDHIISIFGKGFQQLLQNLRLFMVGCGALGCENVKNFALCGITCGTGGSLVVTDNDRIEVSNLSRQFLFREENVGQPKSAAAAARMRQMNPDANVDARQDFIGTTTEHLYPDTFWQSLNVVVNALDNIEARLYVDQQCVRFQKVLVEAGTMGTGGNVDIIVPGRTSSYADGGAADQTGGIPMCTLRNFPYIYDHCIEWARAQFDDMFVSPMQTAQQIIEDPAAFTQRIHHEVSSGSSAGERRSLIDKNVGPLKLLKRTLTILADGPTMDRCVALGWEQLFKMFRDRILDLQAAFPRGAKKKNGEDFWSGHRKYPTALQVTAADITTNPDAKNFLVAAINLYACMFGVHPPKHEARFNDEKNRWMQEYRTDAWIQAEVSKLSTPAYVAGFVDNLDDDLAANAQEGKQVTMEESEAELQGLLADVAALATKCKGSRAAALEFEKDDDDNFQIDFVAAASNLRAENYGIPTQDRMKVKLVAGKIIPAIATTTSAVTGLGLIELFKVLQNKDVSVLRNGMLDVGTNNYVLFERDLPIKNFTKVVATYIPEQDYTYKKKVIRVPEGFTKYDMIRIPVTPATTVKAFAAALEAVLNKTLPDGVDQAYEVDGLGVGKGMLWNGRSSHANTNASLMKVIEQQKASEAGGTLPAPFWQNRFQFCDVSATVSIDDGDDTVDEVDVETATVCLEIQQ

[3] = molecular target: AMP-activated protein kinase, AMPK (Homo sapiens) (UniProt P54646+O43741+P54619+Q9UGJ0+Q9Y478+Q13131+Q9UGI9); test: AMP-dependent Kinase enzyme assay. An in vitro enzyme assay that detects ADP turnover that is directly proportional to AMPK activity. This uses naive AMPK that is activated during the assay with MK-8722; type: functional; settings: 30 µM
[4] = molecular target: Sialic acid-binding Ig-like lectin 9 (Homo sapiens) (UniProt Q9Y336); test: Hs-Siglec9 ALPHAscreen SOP 20170721; settings: 10 µM
Sequence of Sialic acid-binding Ig-like lectin 9 (Homo sapiens) (Q9Y336 whole entry): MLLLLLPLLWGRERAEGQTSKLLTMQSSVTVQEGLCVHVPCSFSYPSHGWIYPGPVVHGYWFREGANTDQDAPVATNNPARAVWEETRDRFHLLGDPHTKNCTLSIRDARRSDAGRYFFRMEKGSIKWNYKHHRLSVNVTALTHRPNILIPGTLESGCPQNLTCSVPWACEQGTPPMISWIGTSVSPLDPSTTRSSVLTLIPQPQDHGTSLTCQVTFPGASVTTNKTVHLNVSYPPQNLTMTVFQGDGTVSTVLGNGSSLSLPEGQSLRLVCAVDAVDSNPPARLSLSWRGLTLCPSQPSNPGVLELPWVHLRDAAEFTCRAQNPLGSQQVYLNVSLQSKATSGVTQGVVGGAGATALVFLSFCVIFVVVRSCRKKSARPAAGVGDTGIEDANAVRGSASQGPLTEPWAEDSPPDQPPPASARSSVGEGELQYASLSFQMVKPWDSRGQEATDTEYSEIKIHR

Trypanosoma cruzi = test: Trypanosoma cruzi phosphomannomutase and mannose-1-phosphate guanylyltransferase assay; type: functional; settings: 10 µM
[5] = molecular target: T2, Arginase-2, mitochondrial (Homo sapiens) (UniProt P78540); test: in vitro enzyme assay to detect the production of urea directly proportional to the activity of Arginase II; type: functional; settings: 33.3 µM; note: in the data most compounds retested in dose-response had high values
T2 sequence (whole entry): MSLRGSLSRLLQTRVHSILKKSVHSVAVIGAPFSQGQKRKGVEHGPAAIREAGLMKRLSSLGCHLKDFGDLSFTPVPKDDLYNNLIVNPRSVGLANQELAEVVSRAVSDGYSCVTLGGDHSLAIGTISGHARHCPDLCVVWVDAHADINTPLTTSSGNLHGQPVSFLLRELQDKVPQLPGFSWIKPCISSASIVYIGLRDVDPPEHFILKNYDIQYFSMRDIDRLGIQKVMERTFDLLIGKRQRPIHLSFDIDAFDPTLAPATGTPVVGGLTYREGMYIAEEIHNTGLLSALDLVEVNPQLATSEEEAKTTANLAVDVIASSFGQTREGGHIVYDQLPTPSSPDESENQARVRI

[6] = molecular target: T3, Proteasome subunit beta (Trypanosoma cruzi) (UniProt O96673); test: Trypanosoma cruzi proteasome chymotrypsin-like activity (TcProtChymo) assay.; note: in the data most compounds retested in dose-response had high values; type: functional; settings: 9.37 µM
T3 sequence (whole entry): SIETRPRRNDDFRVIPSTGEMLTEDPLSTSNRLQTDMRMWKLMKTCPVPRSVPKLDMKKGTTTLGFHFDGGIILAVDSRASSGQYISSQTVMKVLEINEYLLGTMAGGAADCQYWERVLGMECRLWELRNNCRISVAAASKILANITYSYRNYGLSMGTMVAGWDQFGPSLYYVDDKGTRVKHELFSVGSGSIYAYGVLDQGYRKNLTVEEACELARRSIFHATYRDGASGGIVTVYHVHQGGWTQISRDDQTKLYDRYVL

Homo sapiens = organism: Homo sapiens; test: To identify inhibition of the IFN signalling (Jak-Stat) pathway via expression of an eGFP reporter gene under the control of an IFN-stimulated response element (ISRE) containing MxA promoter.; type: functional; settings: 30 µM
[7] = molecular target: T4, Tyrosyl-tRNA synthetase, putative (Trypanosoma cruzi (strain CL Brener)) (UniProt Q4DSP6); test: Trypanosoma cruzi tyrosyl tRNA synthetase (TcYRS) _High Tyrosine SOP; type: functional; settings: 30 µM; note: in the data most compounds retested in dose-response had high values
T4 sequence (whole entry): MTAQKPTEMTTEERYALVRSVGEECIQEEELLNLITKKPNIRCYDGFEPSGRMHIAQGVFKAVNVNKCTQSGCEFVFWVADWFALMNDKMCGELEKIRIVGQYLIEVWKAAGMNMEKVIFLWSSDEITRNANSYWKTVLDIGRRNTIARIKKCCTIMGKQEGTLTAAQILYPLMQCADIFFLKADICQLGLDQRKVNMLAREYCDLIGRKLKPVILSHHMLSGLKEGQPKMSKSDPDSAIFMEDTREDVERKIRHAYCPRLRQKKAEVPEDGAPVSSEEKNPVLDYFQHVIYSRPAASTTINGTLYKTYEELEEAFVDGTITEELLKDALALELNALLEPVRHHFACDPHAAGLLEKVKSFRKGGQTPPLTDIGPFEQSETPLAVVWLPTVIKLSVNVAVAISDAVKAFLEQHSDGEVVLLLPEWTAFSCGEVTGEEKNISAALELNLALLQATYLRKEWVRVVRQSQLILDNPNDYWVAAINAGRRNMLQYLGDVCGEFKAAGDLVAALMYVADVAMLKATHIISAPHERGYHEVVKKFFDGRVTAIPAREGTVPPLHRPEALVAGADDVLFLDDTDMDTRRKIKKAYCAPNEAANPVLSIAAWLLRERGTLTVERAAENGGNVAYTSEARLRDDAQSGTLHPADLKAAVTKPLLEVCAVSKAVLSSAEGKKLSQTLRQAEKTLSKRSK

[8] = molecular target: T4, Tyrosyl-tRNA synthetase, putative (Trypanosoma cruzi (strain CL Brener)); test: Trypanosoma cruzi tyrosyl tRNA synthetase (TcYRS) SOP; type: functional; settings: 30 µM
[9] = molecular target: Chromo domain-containing protein 1 (Saccharomyces cerevisiae (strain ATCC 204508 / S288c) (Baker's yeast)) (UniProt P32657); test: ScCHD-1 Enzyme Inhibition Assay; type: functional; settings: 30 µM; note: in the data most compounds retested in dose-response had high values
Sequence of Chromo domain-containing protein 1 (Saccharomyces cerevisiae (strain ATCC 204508 / S288c) (Baker's yeast)) (P32657 whole entry, the tested form may be a part): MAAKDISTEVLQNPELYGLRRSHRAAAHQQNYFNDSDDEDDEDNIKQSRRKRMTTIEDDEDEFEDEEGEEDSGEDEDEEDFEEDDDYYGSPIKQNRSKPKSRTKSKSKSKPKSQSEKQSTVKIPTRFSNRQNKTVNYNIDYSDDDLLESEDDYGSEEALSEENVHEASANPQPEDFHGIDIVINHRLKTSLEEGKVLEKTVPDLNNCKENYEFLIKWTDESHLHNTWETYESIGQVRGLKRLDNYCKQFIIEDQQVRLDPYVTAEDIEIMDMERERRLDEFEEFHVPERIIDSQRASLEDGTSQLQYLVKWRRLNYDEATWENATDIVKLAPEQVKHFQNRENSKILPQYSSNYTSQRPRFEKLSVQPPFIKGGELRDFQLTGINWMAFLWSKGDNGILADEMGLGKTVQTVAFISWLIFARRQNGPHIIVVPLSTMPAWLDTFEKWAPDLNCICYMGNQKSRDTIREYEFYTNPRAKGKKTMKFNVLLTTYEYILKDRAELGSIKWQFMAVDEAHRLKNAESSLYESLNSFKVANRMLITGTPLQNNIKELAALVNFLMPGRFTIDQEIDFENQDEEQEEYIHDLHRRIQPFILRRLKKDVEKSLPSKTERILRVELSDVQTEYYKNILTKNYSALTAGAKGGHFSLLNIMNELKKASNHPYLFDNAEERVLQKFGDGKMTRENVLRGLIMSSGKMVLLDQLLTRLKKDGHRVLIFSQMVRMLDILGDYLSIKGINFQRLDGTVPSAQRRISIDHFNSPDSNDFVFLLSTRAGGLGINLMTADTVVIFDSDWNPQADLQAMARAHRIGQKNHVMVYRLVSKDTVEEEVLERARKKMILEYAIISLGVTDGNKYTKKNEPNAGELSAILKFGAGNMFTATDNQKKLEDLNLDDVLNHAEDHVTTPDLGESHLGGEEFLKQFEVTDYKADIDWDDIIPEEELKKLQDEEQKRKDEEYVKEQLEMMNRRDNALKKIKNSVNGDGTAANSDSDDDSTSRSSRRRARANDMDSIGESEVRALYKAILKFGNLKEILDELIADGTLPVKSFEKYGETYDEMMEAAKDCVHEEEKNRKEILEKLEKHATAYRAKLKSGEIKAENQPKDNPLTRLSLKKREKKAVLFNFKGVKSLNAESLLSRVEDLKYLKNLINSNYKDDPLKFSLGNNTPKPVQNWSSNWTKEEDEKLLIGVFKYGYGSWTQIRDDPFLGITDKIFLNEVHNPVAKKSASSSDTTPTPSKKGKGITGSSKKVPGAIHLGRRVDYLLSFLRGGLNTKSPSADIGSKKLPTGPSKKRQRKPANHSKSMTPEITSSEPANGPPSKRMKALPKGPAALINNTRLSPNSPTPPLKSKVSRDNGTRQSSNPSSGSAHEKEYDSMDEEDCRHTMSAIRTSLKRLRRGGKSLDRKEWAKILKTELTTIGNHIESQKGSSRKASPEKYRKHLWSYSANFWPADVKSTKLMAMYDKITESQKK

Sequence of Protein translocase subunit SecA (Escherichia coli (strain K12)) (P10408 whole entry): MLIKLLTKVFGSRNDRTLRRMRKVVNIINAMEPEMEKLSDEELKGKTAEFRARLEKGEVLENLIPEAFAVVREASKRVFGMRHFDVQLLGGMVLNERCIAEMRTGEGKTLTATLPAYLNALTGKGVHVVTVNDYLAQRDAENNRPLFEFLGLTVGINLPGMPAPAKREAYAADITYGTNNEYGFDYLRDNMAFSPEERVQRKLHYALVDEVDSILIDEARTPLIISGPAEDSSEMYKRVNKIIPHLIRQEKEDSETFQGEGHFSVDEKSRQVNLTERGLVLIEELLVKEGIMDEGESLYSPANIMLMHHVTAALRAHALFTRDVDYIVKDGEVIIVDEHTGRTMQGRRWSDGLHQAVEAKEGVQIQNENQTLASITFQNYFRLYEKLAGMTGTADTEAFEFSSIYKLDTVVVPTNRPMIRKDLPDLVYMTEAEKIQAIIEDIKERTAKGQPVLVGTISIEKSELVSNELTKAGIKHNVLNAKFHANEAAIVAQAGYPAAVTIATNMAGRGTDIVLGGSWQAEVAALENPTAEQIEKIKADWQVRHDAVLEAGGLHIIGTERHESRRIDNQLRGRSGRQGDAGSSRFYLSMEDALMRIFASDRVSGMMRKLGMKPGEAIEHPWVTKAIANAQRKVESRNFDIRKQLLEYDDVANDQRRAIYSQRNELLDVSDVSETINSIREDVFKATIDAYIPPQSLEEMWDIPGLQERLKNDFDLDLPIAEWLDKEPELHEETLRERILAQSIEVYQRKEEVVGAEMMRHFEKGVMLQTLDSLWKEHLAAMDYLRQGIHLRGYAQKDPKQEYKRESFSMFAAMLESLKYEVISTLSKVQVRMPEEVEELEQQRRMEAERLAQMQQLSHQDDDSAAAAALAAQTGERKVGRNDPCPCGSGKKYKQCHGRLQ

Row | SMILES | Percent Effect [1] [%] | Percent Effect [2] [%] | Percent Effect [3] [%] | Percent Effect [4] [%] | Percent Effect (Trypanosoma cruzi) [%] | Percent Effect [5] [%] | Percent Effect [6] [%] | Percent Effect (Homo sapiens) [%] | Percent Effect [7] [%] | Percent Effect [8] [%] | Percent Effect [9] [%]
1 | CC(C)(C)C(=O)NS(=O)(=O)c1ccc(C#N)cc1C(F)(F)F | -3.4 | 8.11 | -4.85 | 3.66 | -0.849 | 2.81 | 1.8 | 7.18 | 1.48 | 11.1 | -3.67
2 | CN1CCCC(CNC(=O)N2CCN(Cc3ccon3)CC2)C1 (stereo unspecified) | -5.29 | 2.67 | -3.4 | 1.23 | 3.02 | -1.04 | 1.74 | 5.23 | 4.92 | 8.64 | -5.38
3 | c1cnn(-c2ccc(CN3CCOC(Cn4cncn4)C3)cc2)c1 (stereo unspecified) | -2.23 | 12.7 | 0.7 | 6.36 | 2.74 | 1.52 | -2.21 | -11.6 | 7.39 | 13.9 | -8.36
4 | CC(C)(C)C(=O)N1CCC2(COCc3cnc(N4CCOCC4)nc32)C1 (stereo unspecified) | -4.89 | 4 | 3.79 | 6.02 | -2.36 | -7.57 | 9.06 | -1.15 | 2.12 | 2.56 | -1.68
5 | CCn1cnnc1CNC(=O)N1CCCN(C(C)=O)CC1 | -6.81 | 15.6 | -0.601 | 0.0707 | 0.881 | 4.84 | 12.7 | 1.78 | 10.5 | 25.9 | -20.1
6 | COc1cccc(COCC(=O)N2CCCC(c3nncn3C)C2)c1 (stereo unspecified) | -4.98 | 13.5 | -6.54 | 18.4 | 3.11 | -6.81 | 0.721 | 13.5 | 4.43 | 16.1 | -11.8
7 | Cn1c(Cn2cccn2)nnc1C1CCN(Cc2cccnc2N)CC1 | -8.22 | 1.39 | -1.91 | -4.65 | -3.4 | 0.883 | 3.86 | 12.7 | -1.05 | 0 | 0.423
8 | O=C(NCC1CCN(Cc2ccsc2)CC1)NC1CC1 | 1.05 | 7.79 | 2.27 | -0.902 | -5.62 | 14.8 | 17.2 | 10.3 | 2.12 | 6.41 | -5.17
9 | COc1ccccc1OCC(=O)Nc1ncccc1OC(F)F | -3.34 | 1.39 | -0.812 | -4.65 | -7.48 | 4.86 | 13.2 | -3.02 | 1.05 | -5.13 | -3.95
10 | Cn1ccc(C(=O)NC2CCC23CCN(C(=O)c2ccncc2)CC3)c1 (stereo unspecified) | 3.11 | 11 | -2.76 | 16.4 | -3.17 | 0 | 13.6 | 3.03 | 5.21 | 13.6 | 0.95
11 | CC(c1nc(C2CC2)no1)N1CCN(CCOCC(F)(F)F)CC1 (stereo unspecified) | -1.74 | -2.7 | -7.35 | 10.2 | 1.95 | -0.185 | 1.08 | 21 | 2.97 | 11 | 1.39
12 | CC(NC(=O)c1ccc2c(c1)OCC(=O)N2)c1ccccc1F (stereo unspecified) | -5.46 | 18.4 | 22 | 2 | 1.03 | -0.719 | 9.39 | -9.89 | 10.3 | 18.5 | -4.32
13 | COc1ccc(OCc2cc(C(=O)N3CCN[C@H](C)C3)n[nH]2)c(Cl)c1 | -0.706 | 5.41 | 0.0243 | -0.0327 | -4.63 | 2.86 | 14.5 | 5.15 | 2.65 | 9.76 | -3.55
14 | Cc1cnc(CN2CCCC(c3cc(C(N)=O)[nH]n3)C2)o1 (stereo unspecified) | 1.3 | 24.3 | -15.7 | -4.2 | 0.472 | -16.8 | 17.1 | -3.25 | 5.42 | 18.5 | -9.23
15 | CN(Cc1ccccc1)C1(C(=O)O)Cc2ccccc2C1 | -3.87 | 2.67 | -2.42 | 1.78 | -3.6 | 3.12 | 12.9 | 5.79 | 2.73 | 8.64 | -5.27
16 | CCN(CC)C1CCN(C(=O)NCc2c(C)noc2C)CC1 | -3.56 | 5.48 | -3.43 | 2.27 | 0.198 | -3.59 | 10.9 | -3.14 | 7.29 | 13.6 | -1.04
17 | Cc1ncsc1CN1C[C@@H]2COC[C@]2(C(=O)NCC2CC2)C1 | -0.435 | 0 | 8.5 | 2.51 | -4.33 | 5.83 | -1.15 | 25.1 | 2.13 | 1.28 | 10.8
18 | COCC1Cn2nnc(-c3cnn(C)c3)c2CN1Cc1ccc(C)s1 (stereo unspecified) | -0.562 | 10.8 | 12 | -1.82 | 1.37 | 18.3 | -0.0845 | 48.1 | 6.93 | 6.1 | -4.26
19 | Cc1nc2cc(O)nn2c(C)c1CCC(=O)N(C)Cc1cscn1 | -7.5 | 18.4 | -470 | -2.99 | 8.08 | -4.73 | 6.42 | 15.6 | -6.38 | 5.2 | -11.6
20 | c1ccc(OCC2CC3(CCN(Cc4ccncc4)CC3)CO2)nc1 (stereo unspecified) | -3.46 | 9.33 | 6.58 | 5.09 | -4.13 | -4.4 | 12.2 | -5.36 | 2.12 | 7.69 | -5.62
21 | CO[C@H]1CCN(S(=O)(=O)c2cn(C)cn2)[C@H]1Cc1cnn(C)c1 | -4.55 | 2.67 | 1.72 | 2.33 | -2.51 | -52.9 | 6.15 | 1.21 | -4.17 | -25 | -4.77
